Experimental data: PubChem BioAssay AID652067 (The Scripps Research Institute Molecular Screening Center, 2013)
Out of some 370,000 compounds screened, about 5,400 (1.5%) were called active.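 How the source made its calls: active means activation above the mean of all tested compounds plus 3 SD (cut at about 5.5% in these data); inactive means the rest.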 For the sample, actives were picked, then their nearest neighbours and some compounds at random.

What follows are compounds tested on DAF-12 nuclear receptor (Haemonchus contortus) (assay: H. contortus DAF-12 nuclear receptor activators, primary screen, cell-based, luminescence, HEK293, lit1-tk-luc reporter (AID 652067;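 further: 100% = response to 3 µM Δ7-dafachronic acid high control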)). Conditions: HEK293 hcDAF-12 lit1-tk-luc reporter, at 6.8 µM, active compounds read high, 0% DMSO, 100% Δ7-dafachronic acid.

activation, inactive:
C[C@@H]1COc2cccc(N3CCCC3)c2S(=O)(=O)N1C -0.39%, Nc1nc2c(ncn2[C@@H]2O[C@H](C(=O)N[C@H](Cc3ccccc3)C(=O)NCC3CCCCC3)[C@@H](O)[C@H]2O)c(=O)[nH]1 1.38%, O=C(Nc1cccc(F)c1)c1coc(=O)c(Br)c1 0.1%, Cc1cc(NC(=O)c2ccco2)c(=O)n(Cc2c(F)cccc2Cl)c1 -0.57%, COc1cc(/C=C/C(=O)OCC(=O)NCCCc2ccccc2)ccc1O -0.23%, O=C(NS(=O)(=O)c1cccs1)[C@H]1O[C@@H](n2ccc(=O)[nH]c2=O)[C@H](O)[C@@H]1O 1.29%, Cc1ccc2cccc(OCCCOc3ccccc3CO)c2n1 -0.62%, COc1ccc(C(C)(NC(C)=O)c2nc(-c3ccc(S(C)(=O)=O)cc3)cs2)cc1 (stereo unspecified) -1.14%, O=C(NCc1ccccc1)[C@@H]1CCCN1C(=O)[C@H]1CCCN1C(=O)c1cccc(Cl)c1 -0.09%, O=C(Nc1cccc2cccnc12)c1ccc2sc([C@H]3C[C@H](O)[C@@H](CO)O3)nc2c1 -3.24%, Cn1c(SCC(=O)NC2CCCCC2)nnc1-c1cc2ccccc2o1 -0.36%, COc1ccc(-c2cc(C(=O)NC(C(=O)O)C(C)C)c(C)o2)cc1OC (stereo unspecified) 1.96%, Cc1ccc(-n2nc3c(c2NC(=O)CCC2CCCCC2)CS(=O)C3)cc1 (stereo unspecified) 1.64%, Cc1cc(-c2ccccc2)n2nc(C)c(-c3ccccc3)c2n1 -0.96%, O=C(Nc1ccccc1C(F)(F)F)c1cc(-c2ccc(O)cc2)on1 -0.51%, COC(=O)C1CN(CC(C)C)CCS(=O)(=O)N1Cc1ccc(F)cc1 (stereo unspecified) -1.55%, COC(=O)C1=C(C(=O)OC)C2C=C(C(C)C)C1C(=O)C2(C)O (stereo unspecified) -1.42%, COc1ccccc1N(CC(=O)Nc1ccc(C)cc1Cl)S(=O)(=O)c1cccs1 -2.56%, O=C(NC(Cc1ccccc1)C(=O)O)/C(=C\c1ccccc1)NC(=O)c1ccco1 (stereo unspecified) -0.54%, CCCCn1c(N)c(N(CC(C)C)C(=O)c2cccc(S(=O)(=O)N3CCN(C(C)=O)CC3)c2)c(=O)[nH]c1=O -1.13%, Cc1cc(=O)[nH]c(SCC(=O)Nc2ccc(Cl)cc2C)n1 -1.08%, Cc1no[n+]([O-])c1COc1ccccc1/C=C1\NC(=S)NC1=O -0.17%, COC(=O)C1[C@H]2SC(C)(C)C(C(=O)OC)N2C(=O)N1Cc1nc2ccccc2s1 (stereo partly specified) 0.45%, COC(=O)C1=C(C)N(Cc2cccc(C(F)(F)F)c2)C(=NCc2cccc(C(F)(F)F)c2)NC1c1ccccc1C(F)(F)F (stereo unspecified) -2.22%, CC(=O)OCC(C)n1c(=O)c2ccccc2n1C(C)=O (stereo unspecified) -0.22%, O=C(CSc1nnc(-c2ccccn2)n1-c1ccc(Cl)cc1)Nc1ccccc1-c1ccccc1 -4.12%, Nc1[nH]c(C(=O)c2ccccc2)c(-c2ccc(Cl)cc2Cl)c1C(=O)c1ccccc1 -1.47%, N#Cc1cccc(C(=O)NCC2CCN(C(=O)C(=O)c3cc4ccccc4o3)CC2)c1 -1.58%, O=C(CN1C(=O)NC2(CCc3ccccc32)C1=O)NC1CCCCC1 (stereo unspecified) 2.74%, COc1ccc(-n2c(SCC(=O)Nc3ccc4cn[nH]c4c3)nnc2-c2cccnc2)cc1 -1.7%, O=C(NCc1cccs1)C1CCCN(S(=O)(=O)c2ccc([N+](=O)[O-])cc2)C1 (stereo unspecified) -2.29%, COc1ccc(C)cc1NC(=O)C(OC(=O)c1cccc(S(=O)(=O)N(C)c2ccccc2)c1)c1ccccc1 (stereo unspecified) 0.81%, CC(NC(=O)COC(=O)c1ccc2ccccc2n1)c1ccccc1 (stereo unspecified) 2.13%, Cc1cc(O)c(Sc2ccccc2)c(=O)o1 0.75%, CCCCC(=O)N[C@@H]1CC[C@@]23CCCN2C(=O)CCC[C@H]3[C@H]1C 0.2%, O=C(COC(=O)c1ccccn1)Nc1cccc2ccccc12 -0.09%, Cn1c(CNc2nc(-c3ccccc3)cs2)nnc1SCC(=O)c1ccccc1 -0.8%, CS(=O)(=O)Nc1ccccc1C(=O)OCC(=O)NC1CC1 0.83%, COC(C(=O)Nc1ccc(S(=O)(=O)Nc2ccc(C)c(C)c2)cc1)c1ccccc1 (stereo unspecified) 0.37%, CNS(=O)(=O)c1ccc(NC(=O)Nc2ccc3c(c2)OCO3)cc1 4.15%, C#CCCN([C@H](C(=O)OC)C(C)C)S(=O)(=O)c1ccc(F)cc1Br -1.11%, Cc1cc2c(C)nc(N/N=C/c3ccccc3)nc2o1 -0.61%, COc1ccc(S[C@]2(C(=O)N(C)C)CC(=O)N(c3ccc(OC)cc3)[C@@H]2c2ccc(OC)cc2)cc1 -2.06%, O=C(Nc1cc(Cl)cc(Cl)c1)OCCN1CCCC12CCC(c1ccccc1)CC2 (stereo unspecified) -0.18%, CCCCOCCCNC(=O)C[C@H]1C[C@@]2(C(=O)OC)C(=C[C@H](COCc3ccccc3)O[C@@H]2C)N(Cc2cccc3ccccc23)C1=O -1.88%, COC(=O)C1(S(=O)(=O)C2(C(=O)OC)CCCC2)CCCC1 -1.17%, CC(C)Nc1nnc(SCC(=O)c2c[nH]c3ccccc23)s1 4.15%, COc1cc(SC)ccc1C(=O)Nc1nc(C)cs1 -4.3%, C[C@@H](CN1C2=NC[C@@H](Cc3ccccc3)N2C[C@H]1Cc1ccc(O)cc1)NC(=O)CCC1CCCCC1 -1.42%, CC(=O)/C(=N\Nc1ccc(Cl)cc1Cl)Sc1cccc2cccnc12 -1.47%, O=S1(=O)c2ccc(N3CCN(Cc4ccccc4F)CC3)cc2Oc2ccccc2CN1Cc1cn(Cc2ccc(Cl)cc2)nn1 0.96%, CCc1ccc2[nH]c(=O)c(Cc3ccccc3)c(O)c2c1 0.62%, Cc1ccccc1NC(=O)COC(=O)c1ccc(Sc2ncn[nH]2)c([N+](=O)[O-])c1 0.06%, O=C(c1cccc(C(F)(F)F)c1)N1CC[C@H]2[C@H](CCCN2Cc2cc(F)cc(F)c2)C1 -0.81%, COC(=O)[C@]12C[C@H](CC(=O)NCC34CC5CC(CC(C5)C3)C4)C(=O)N(Cc3ccc(Cl)cc3Cl)C1=C[C@H](COCc1ccccc1)O[C@@H]2C -1.65%, CCNC(=O)COC(=O)/C=C/c1c(C)nn(Cc2cccc(OC)c2)c1Cl 0.11%, O=C(CSc1nnc(Cc2ccccc2)n1-c1ccccc1)N1CCOCC1 -0.92%, O=C(Nn1c(-c2ccc(Cl)cc2)nc2ccccc2c1=O)c1cccnc1Cl 0.57%, O=c1[nH]c2ccccc2s1 1.16%, CCCCN(C)C(=O)C1CCN(Cc2ccccn2)CC1 -1.01%, Cc1ccc(C)c(NC(=O)COC(=O)Cn2c(C)csc2=O)c1 -0.15%, Fc1ccc(-c2ccc(CNCc3ccccn3)o2)cc1Cl 0.05%, O=C(NCCc1cccc(F)c1)C1CCCN(c2nc3ccccc3s2)C1 (stereo unspecified) -1.62%, CC(=O)C1=C(C)N(Cc2ccccc2)C(=S)NC1c1cccc(Br)c1 (stereo unspecified) 1.52%, CCOC(=O)[C@@]12CCC3=C1N(CCC3)C(=O)[C@H](CC(=O)N1CCN(C(=O)c3ccco3)CC1)C2 0.92%, CC(C)c1nc2cc(C(=O)NC(C)c3cnn(C)c3)ccc2o1 (stereo unspecified) -1.66%, O=S1(=O)c2ccc(Br)cc2-n2nncc2CN1Cc1cccc(Cl)c1 0.57%, Cc1ccc(-c2c3c(=O)n(C)c(=O)n(C)c3cn2-n2cnnc2)cc1 2.64%, CN(CC(=O)NC(=O)Nc1ccccc1F)Cc1ccccc1 -0.6%, O=C(NCCc1c[nH]c2ccccc12)OCc1cn(-c2c(F)cccc2F)nn1 3%, Cc1ccc(NC(=S)NNC(=O)CSc2nnc(SCc3ccccc3Cl)s2)cc1 0.49%, O=C(Cn1c(-c2cncs2)nc2ccccc21)NC1CCCC1 -0.67%

activation, active:
O=C(CSC(=S)N1CCOCC1)c1ccccc1 6.9%, Cc1cc(O)c(C(=O)/C=C/c2c(F)c(F)c(F)c(F)c2F)c(=O)o1 8.11%, CC1CC(C)CN(CCCNC(=O)Cn2ncc3c([nH]c4ccccc43)c2=O)C1 (stereo unspecified) 6.07%, C#CCOc1ccccc1/C=C1/C(=O)ON=C1C 6.39%, C(=N\Nc1ccc2ccccc2n1)/c1ccc2c(c1)OCO2 7.26%, Cc1ccc(NC(=O)c2cc([N+](=O)[O-])ccc2Cl)c(O)c1 6.38%, CC(C)(C)C(c1nc2ccccc2[nH]1)n1c(Cc2csc3ccccc23)nc2ccccc21 (stereo unspecified) 6.12%, O=C(COc1cccc(Cl)c1)NCc1ccccc1 6.74%, Cc1cccc(NC(=O)Nc2ccc3c(c2)OCO3)n1 8.33%, CCS(=O)(=O)c1cc([N+](=O)[O-])c(Sc2ccccc2N)s1 7.01%, CN1CCN(c2ccc(NC(=O)c3ccc4c(c3)OCCO4)cc2Cl)CC1 6.55%, CCN(CC)S(=O)(=O)c1cc(C(=O)Nc2ccccn2)ccc1C 5.61%, Cc1ccc(SCCSc2ncccn2)cc1 7.62%, COc1ccc(-c2cc(C(=O)NC(Cc3c[nH]c4ccccc34)C(=O)O)c(C)o2)cc1OC (stereo unspecified) 6.3%, Fc1ccc2nc(Nc3nc4c(s3)CCCC4)sc2c1 10%, Cn1c(=NC(=O)c2ccco2)sc2cccc(F)c21 10.7%, N#Cc1ccccc1NC(=O)COc1c(Br)cc(Br)c2cccnc12 5.88%, O=[N+]([O-])c1ccc2nc(-c3ccccn3)[nH]c2c1 5.76%, Cc1ccccc1Nc1nnc(SCC(=O)c2cc3ccccc3o2)s1 7.93%
